The target in assay [1] is Cellular tumor antigen p53 (Homo sapiens) (UniProt P04637). The assay can be described thus: Primary qHTS for small molecule compounds that upregulate eGFP-tagged delta133p53alpha (in N-terminal) cells. (AID 2060322). Also: nearly all actives have a fitted effect of over 75% in size. Also: potency is read from the fitted curve at half-maximal effect.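 As to activation: cells pre-induced with doxycycline then dosed without doxycycline; series mostly up to about 56 µM; 0% = DMSO vehicle and 100% = reference activator.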 To be noted: NCI-H358 eGFP-delta133p53alpha fluorescence, 24 h; activation: hits give high values. The method in brief:
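NCI-H358 cells pre-induced 24 h with 10 ng/ml doxycycline for eGFP-delta133p53alpha, plated dox-free and exposed 24 h at 37C to titrated compounds. Fixed, Hoechst-stained; gated GFP peak intensity by laser scanning cytometry, normalized to DMSO (0%) and 57.5 uM 5-azacytidine (100%).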
On the technique in general: Quantitative high-throughput screening tests each substance at several concentrations.

Assay [2] concerns the target Aldehyde dehydrogenase, mitochondrial (Homo sapiens) (UniProt P05091). The experiment in a line: qHTS for Inhibitors of the Aldehyde Dehydrogenase Family (ALDH2) Confirmatory screens (AID 2061303; active = well fitted inhibition curve with a large enough effect; title and protocol of this record describe different tests; also: nearly all actives have a fitted effect of over 45% in size; also: potency is read from the fitted curve at half-maximal effect).
Assay [3] can be described thus: qHTS for Inhibitors of the Aldehyde Dehydrogenase Family (ALDH1A2, ALDH1A3, ALDH2, ALDH3A1) (AID 2061307). Also: nearly all actives have a fitted effect of over 50% in size.
Assay [4] has as its target Aldehyde dehydrogenase, mitochondrial (Homo sapiens) (UniProt P05091). The experiment in a line: qHTS for Inhibitors of the Aldehyde Dehydrogenase Family (ALDH2) Primary screen (AID 2061308).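 Also: plate controls were vehicle for no effect and reference inhibitor for full effect; nearly all actives have a fitted effect of over 55% in size.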
Assay [5] addresses Retinaldehyde dehydrogenase 3 (Homo sapiens) (UniProt P47895). The assay can be described thus: qHTS for Inhibitors of the Aldehyde Dehydrogenase Family (ALDH1A3) Confirmatory screens (AID 2061311). Also: nearly all actives have a fitted effect of over 60% in size. Also: potency is read from the fitted curve at half-maximal effect.
The target is the same in assay [6]. The assay can be described thus: qHTS for Inhibitors of the Aldehyde Dehydrogenase Family (ALDH1A3) Primary screen (AID 2061315).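 Also: plate controls were DMSO vehicle for no effect and reference inhibitor for full effect.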
Assay [7] deals with Aldehyde dehydrogenase 1A1 (Homo sapiens) (UniProt P00352). The experiment in a line: qHTS for Inhibitors of the Aldehyde Dehydrogenase Family (ALDH1A1) Confirmatory screens (AID 2061316). Also: nearly all actives have a fitted effect of over 65% in size. Also: potency is read from the fitted curve at half-maximal effect.
Assay [8] addresses Retinal dehydrogenase 2 (Homo sapiens) (UniProt O94788). The assay can be described thus: qHTS for Inhibitors of the Aldehyde Dehydrogenase Family (ALDH1A2) Confirmation screens (AID 2061314). Also: nearly all actives have a fitted effect of over 65% in size.
Assay [9] is described as follows: BET inhibitor-based combinations targeting novel dependencies in MECOM-rearranged (r) AML: SET-2 cell line (AID 2202231). Also: nearly all actives have a fitted effect of over 35% in size. Also: potency is read from the fitted curve at half-maximal effect.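 As to viability: plate controls were DMSO treated cells for no effect and wells without cells for full effect.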 To be noted: SET-2 AML cells viability, CellTiter-Glo luminescence, 48 h; viability: hits give low values, concentration not given here. The method in brief: (§1)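 Here, 11-point titrations of each agent were applied to 500 seeded cells and incubated 48 hr; CellTiter-Glo signal, scaled against DMSO and empty wells, was integrated as AUC, then Z-scored within the individual line.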

A short description of assay [10]: BET inhibitor-based combinations targeting novel dependencies in MECOM-rearranged (r) AML: OCI-AML3 cell line (AID 2202232). Also: nearly all actives have a fitted effect of over 35% in size. Also: potency is read from the fitted curve at half-maximal effect. As to conditions: Potency: OCI-AML3 viability. The method in brief: as §1
The nature of assay [11]: BET inhibitor-based combinations targeting novel dependencies in MECOM-rearranged (r) AML: MV-4-11 cell line (AID 2202233). Also: potency is read from the fitted curve at half-maximal effect; nearly all actives have a fitted effect of over 45% in size. The method in brief:
(§2)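 Normalized to DMSO and empty-well controls, the luminescence data from CellTiter-Glo after 48 hr drug exposure were fitted across 11 concentrations. Reported metrics are area under the dose-response curve and its Z-transformed form.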

Assay [12] in a line: BET inhibitor-based combinations targeting novel dependencies in MECOM-rearranged (r) AML: HNT-34 cell line (AID 2202234). Also: nearly all actives have a fitted effect of over 35% in size. Also: potency is read from the fitted curve at half-maximal effect. The procedure, abridged:
as §2

The nature of assay [13]: BET inhibitor-based combinations targeting novel dependencies in MECOM-rearranged (r) AML: UCSD-AML1 cell line (AID 2202235). Also: nearly all actives have a fitted effect of over 40% in size. Also: potency is read from the fitted curve at half-maximal effect. The method in brief: as §2
Assay [14] is described as follows: BET inhibitor-based combinations targeting novel dependencies in MECOM-rearranged (r) AML: AML-191 cell line (AID 2202236; also: nearly all actives have a fitted effect of over 35% in size; also: potency is read from the fitted curve at half-maximal effect). The procedure, abridged: as §1
A short description of assay [15]: BET inhibitor-based combinations targeting novel dependencies in MECOM-rearranged (r) AML: AML-194 cell line (AID 2202237; also: potency is read from the fitted curve at half-maximal effect; nearly all actives have a fitted effect of over 40% in size). The procedure, abridged: as §1
The target of assay [16] is Retinaldehyde dehydrogenase 3 (Homo sapiens) (UniProt P47895). The experiment in a line: qHTS for Inhibitors of the Aldehyde Dehydrogenase Family (ALDH1A3) Validation screen (AID 2061312). Also: % is scaled to controls: 0 for no effect and ±100 for the full control effect; nearly all actives have a fitted effect of over 45% in size.

This passage reports activation, Potency and viability results from PubChem BioAssay (NCATS).

Values joined by “and” are separate entries in the source; they are usually repeats but may differ in a detail not shown here. Identical values can stand only once. Inconclusive results are not listed. A number with no mark means an inactive call. Active and inactive are the calls of the source. Unless noted, calls follow the shape of the dose curve; as a rule, active = well fitted curve in the direction sought with a large enough effect; inconclusive = small, poorly fitted or top-dose-only effect, or another doubt; inactive = no such curve, though single readings can be large; an effect the other way counts as inactive or inconclusive.

One may read the viability as a read-out of living cells in per cent, often relative to untreated cells.

Chain of Cellular tumor antigen p53 (Homo sapiens) (P04637 whole entry, looked up): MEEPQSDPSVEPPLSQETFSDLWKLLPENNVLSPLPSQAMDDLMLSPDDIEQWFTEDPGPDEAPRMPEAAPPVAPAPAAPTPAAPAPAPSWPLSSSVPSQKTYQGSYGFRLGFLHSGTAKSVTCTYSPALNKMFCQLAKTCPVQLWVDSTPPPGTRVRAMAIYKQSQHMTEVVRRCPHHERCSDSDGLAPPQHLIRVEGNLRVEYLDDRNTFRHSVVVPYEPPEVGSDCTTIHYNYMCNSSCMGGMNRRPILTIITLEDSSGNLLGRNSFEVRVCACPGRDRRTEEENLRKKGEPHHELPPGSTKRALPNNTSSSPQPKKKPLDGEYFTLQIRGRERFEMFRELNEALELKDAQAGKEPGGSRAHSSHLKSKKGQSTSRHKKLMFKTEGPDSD

As to `CC(C)c1c(-c2cnn(C(C)(C)C)c2)nc2c(C#N)c[nH]n2c1=O`, the activation in assay [1] is 11.2%. Also, the Potency result in assay [2], in [3], in assay [4], in [5], in assay [6] and in [7] was “inactive” each time.

For the molecule `CCNC(=O)OC1CCN(c2nncc3cc(OC)c(OC)cc23)CC1`, the activation in assay [1] is -7.67%. The Potency result in assay [2], in assay [3], in assay [4], in assay [5], in assay [8] and in [6] was “inactive” in each case. Besides, in [7], the Potency entry is “inactive”.

Consider `C=CC(=O)N1CCCN(c2cc(NCCC(=O)O)nc(-c3ccccn3)n2)CC1`, for which the activation in assay [1] is 9.67%. Further, the Potency entry in assay [2], in [3], in assay [4], in assay [5] and in assay [6] was “inactive” throughout.

With `CC(C)Nc1cc(-c2c[nH]c(C(=O)N[C@H](CO)c3cccc(Cl)c3)c2)c(Cl)cn1`, the Potency in [1] is 4.26 µM (active); in assay [9], 20.9 µM (active); in assay [10] it was 2.35 µM (active); in assay [11], 13.2 µM (active); in assay [12], 4.68 µM (active); in [13], 7.42 µM (active). Further, the figures for the Potency in [14] and in [15] were 7.42 µM (active) and 8.33 µM (active), respectively. The Potency result in assay [2], in assay [3], in assay [4], in [5] and in assay [6] was “inactive” in each case.

As for `O=C1C(c2c(O)[nH]c3ccccc23)=Nc2ccccc21`, the activation in assay [1] is -10.6% and 17.7%. In addition, the Potency result in assay [2], in assay [3], in [4], in [5], in assay [6] and in assay [7] was “inactive” in each case. The Potency entry in assay [10], in [12], in assay [13] and in [14] was “inactive” throughout. Moreover, the viability in assay [9] was 103%.

Regarding `C=C1C(=O)O[C@H]2C[C@@H](C)[C@@H]3CCC(=O)[C@@]3(C)C[C@H]12`, the Potency in assay [1] is 10.7 µM (active); in assay [3] it was 20.1 µM (active); in assay [5], 14.2 µM (active). In addition, the Potency entry in assay [2], in assay [4], in assay [8], in assay [6] and in [7] was “inactive” in each case.

As to `C/C(=N\N=C(N)N)c1cc(NC(=O)CCCCCCCCC(=O)Nc2cc(/C(C)=N/N=C(N)N)cc(/C(C)=N/N=C(N)N)c2)cc(/C(C)=N/N=C(N)N)c1`, in [1], the Potency is 26.9 µM (active). Also, the Potency result in assay [2], in assay [3], in [4], in [5], in assay [6] and in [7] was “inactive” in each case.

On to `N[C@H]1Cc2ccccc2N(O)C1=O`, for which, in assay [1], the activation was 13.7%. Further, the Potency entry in assay [2], in assay [3], in assay [4], in assay [5], in assay [8] and in assay [6] was “inactive” in each case. For the same molecule, the Potency result in assay [7] is “inactive”.

Turning to `O=C(c1cccc(Cl)c1F)N1CCN(Cc2cccc(Nc3nccs3)n2)CC1`, the activation in assay [1] is 23.9%. Moreover, the Potency entry in assay [2], in assay [3], in [4] and in assay [6] was “inactive” in each case. Besides, in assay [5], the Potency is 35.5 µM (active).

For `COc1cccc(OC)c1C(=O)N[C@@H]1C(=O)N2[C@@H]1SC(C)(C)[C@@H]2C(=O)O`, in assay [1], the activation was -33.3% and -3%. Further, the Potency entry in [2], in [3], in assay [4], in assay [5], in assay [8] and in [6] was “inactive” each time. The Potency entry in assay [7] was “inactive”.

Turning to `C=C1CC[C@@H]2[C@](C)(CO)[C@H](O)CC[C@@]2(C)[C@@H]1CC(=O)C1=CCOC1=O`, the activation in [1] was 9.16%. For the same molecule, the Potency result in assay [2], in assay [3], in assay [4], in assay [5], in [8] and in [7] was “inactive” each time.

`Cc1cc(Cl)ccc1COc1ccnn1-c1cc(C(=O)O)ccn1`: the activation in assay [1] is 5.67%. Besides, the Potency result in [2], in assay [3], in assay [4], in assay [5], in [8] and in assay [6] was “inactive” in each case.

With `COc1ccc(NC(=O)N2CCc3c2ccc2ccccc32)cc1N1CCN(C)CC1`, the activation in assay [1] is 8.59%. Also, the Potency result in assay [2], in [3], in assay [4], in [5], in [8] and in [7] was “inactive” in each case.

Turning to `COc1ccc(CC2NCCc3c2[nH]c2ccc(C)cc32)cc1OC` (stereo not drawn), the activation in [1] is 5.25%. Also, the Potency entry in assay [2], in assay [3], in assay [4], in [5], in assay [8] and in assay [6] was “inactive” throughout. Moreover, the Potency result in assay [7] is “inactive”.

In the case of `Fc1ccc(-c2nc(C3CCNCC3)sc2-c2ccnc(NC3CC3)n2)cc1`, the Potency in [1] was 26.9 µM (active). For the same molecule, the Potency entry in [2], in assay [3], in assay [4], in assay [5], in [8] and in [6] was “inactive” in each case. In [7], the Potency entry was “inactive”.

For `CC1(C)C[C@H]2C=C(C=O)[C@]3(C(=O)O)C[C@]3(C)[C@H]2C1`, the activation in assay [1] was 18.8%. For the same molecule, the Potency entry in assay [2], in assay [3], in assay [4], in assay [5], in assay [8] and in assay [6] was “inactive” throughout. In addition, the Potency entry in assay [7] is “inactive”.

As for `CCOc1ccc(Cc2nc(-c3c(C)nc4ccccn34)cs2)cc1`, in assay [1], the activation was -8.33%. In addition, the Potency in assay [2] is 12.6 µM (active); in assay [3] it was 11.2 µM (active); in [5] it was 14.1 µM (active); in assay [7], 6.34 µM (active). Further, the Potency result in assay [4] and in assay [6] was “inactive” each time.

Consider `CCC(C)C(N)C(=O)NCCN1CCOCC1` (stereo not drawn), for which, in [1], the activation was 23%. The Potency entry in assay [2], in [3], in assay [4], in [5], in assay [8] and in [6] was “inactive” in each case. Besides, the Potency entry in assay [7] was “inactive”.

As for `CC(O)(C#Cc1ccc2c(c1)N(c1nc(N)ncc1Cl)CC2)c1nccs1` (stereo not drawn), the activation in [1] was -1.22%. Moreover, the Potency result in [2], in assay [3], in assay [4], in assay [5], in assay [8] and in [6] was “inactive” throughout. Further, the Potency result in assay [13] is “inactive”.

For `COc1cc2nc(N3CCCC3)nc(NCCCCCN3CCCC3)c2cc1OC`, the Potency in assay [1] was 30.6 µM (active). Moreover, the Potency entry in assay [2], in [3], in assay [4], in assay [16], in assay [8] and in assay [6] was “inactive” in each case.
